Measured values from the supplement of paper PMC3842684.

Each molecule was assayed on P. falciparum NF54-pfs16-GFP early (I-III) stage gametocytes (assay: relative % inhibition of viable gametocyte number; higher = more gametocytocidal). Details: 0.5 µM; stage: early (I-III) gametocyte; incubation 72 h.
Summary of the method: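 In 384-well poly-D-lysine imaging plates, NF54 pfs16-GFP gametocytes (magnet-isolated, early I/IIa on day 2 or late on day 8; 10% parasitaemia, 0.1% haematocrit) received compound in duplicate at 5 or 0.5 µM. Plates stood 72 h at 37°C in 5% CO2 and 5% O2, then overnight with MitoTracker Red before confocal imaging, where elongated GFP objects with MitoTracker signal above cut-off counted as viable. Relative inhibition was calculated against vehicle and positive-control wells on the same plate.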
For COc1ccc(CNC(=O)c2cc3c(=O)n4ccccc4nc3n(CCc3ccccc3)c2=N)cc1, the relative % inhibition was 2.74%. For COc1ccc(C=C2SC(Nc3ccccc3)=NC2=O)cc1, the relative % inhibition was 11.7%. Work on COc1ccc2nc(C)cc(Nc3cccc(O)c3)c2c1 yielded a relative % inhibition of 2.97%. CCOc1cccc(C(=O)Nc2ccc(-c3nc4ccccc4[nH]3)cc2)c1 was tested, and the relative % inhibition was 35.7%. CCOC(=O)c1cnc2c(CC)cccc2c1O was tested, and the relative % inhibition was -5.02%. COc1ccccc1N1CCN(C(CNS(=O)(=O)c2ccc(Cl)cc2)c2cccnc2)CC1 (centres undefined) gave a relative % inhibition of -2.86%. Molecule CN1CCN(c2ncnc3c2[nH]c2ccc(Cl)cc23)CC1 has a relative % inhibition of 9.76%. CC(Oc1ccc(NC(=O)c2cccs2)cc1)C(=O)c1ccc(Cl)cc1 (centres undefined) gave a relative % inhibition of 10.9%. In the case of CCOC(=O)c1cnc2ccc(OC)cc2c1Nc1ccc(N2CCN(C)CC2)cc1, the relative % inhibition is reported as 53%. Work on Cc1ccc(C(=O)c2oc3ccc4c(C)cc(=O)oc4c3c2C)cc1 yielded a relative % inhibition of 8.47%. Work on COc1ccc(CCn2c(=N)c(C(=O)NCc3cccnc3)cc3c(=O)n4cccc(C)c4nc32)cc1 yielded a relative % inhibition of 45.1%. CN(C)CCCNCc1ccc(-c2ccc(F)c(Cl)c2)o1 gave a relative % inhibition of 32.7%. O=C(NNc1cc(N2CCCC2)nc(N2CCCC2)n1)c1ccccc1 gave a relative % inhibition of -9.28%. With COc1ccc(C(=O)Nc2nonc2-c2ccc(OC)c(OC)c2)cc1Cl the relative % inhibition was 33.4%. Molecule CCn1nc(-c2ccc(C(=O)OC)cc2)nc2c(=O)n(C)c(=O)nc1-2 has a relative % inhibition of 18.4%. Work on O=C(NC1CCN(Cc2ccccc2)CC1)c1cc(-c2ccncc2)nc2ccc(Cl)cc12 yielded a relative % inhibition of 17.7%. CCOc1c(Cl)cc(CNCC(O)c2ccccc2)cc1OC (centres undefined) was tested, and the relative % inhibition was -19.6%. In the case of CN1CCN(c2nc(Nc3ccc(O)cc3)nc3ccccc23)CC1, the relative % inhibition is reported as -17.7%. CCN(CC)CCCNc1ccnc2cc3ccccc3cc12 gave a relative % inhibition of 11%. Work on Cc1cc(C)c2nc(N3CCC(C(=O)NCCCN4CCC(N5CCCCC5)CC4)CC3)sc2c1 yielded a relative % inhibition of 8.57%. CNCCCNc1ccnc2cc(Cl)ccc12 gave a relative % inhibition of 106%. In the case of CCOc1cc2c(cc1OCC)C(c1cc(OC)c(O)cc1Cl)NCC2 (centres undefined), the relative % inhibition is reported as 22.5%. CN(C)c1ccc(N=Cc2ccc(N3CCOCC3)cc2)cc1 showed a relative % inhibition of 2.5%. Cc1cccc(Nc2nc(N)c3ccccc3n2)c1 showed a relative % inhibition of -18.5%. Work on CCOC(=O)C1=C(c2ccccc2)N=c2sc(=Cc3cc(C)n(-c4ccc(F)cc4)c3C)c(=O)n2C1c1cccc(OC)c1OC (centres undefined) yielded a relative % inhibition of 14.6%. Molecule Oc1ccc2ccccc2c1CNc1nc2ccccc2[nH]1 has a relative % inhibition of 11%. In the case of O=C(Nc1ccc(N2CCN(Cc3ccccc3)CC2)cc1)c1cccs1, the relative % inhibition is reported as 14.2%. CN(C)CCNc1cc(-c2ccccc2)nc2ccccc12 was tested, and the relative % inhibition was -7.32%. Cc1ccc(C)c(Cn2c(N3CCC(C(=O)NCc4cccs4)CC3)nc3ccccc32)c1 was tested, and the relative % inhibition was 13.8%. For CCOc1cc(Cl)c(C(C)NC(=O)c2ccccc2)cc1OCC (centres undefined), the relative % inhibition was 15.1%. Molecule O=C(Nc1cccc(-c2nc3ccccc3[nH]2)c1)c1cccc(NC(=O)c2ccco2)c1 has a relative % inhibition of 12.9%. For Oc1c2c(nc3ccccc13)CCCC2, the relative % inhibition was 9.29%. COc1ccc(CNC2CCN(c3ccc(NC(=O)c4cccc(Cl)c4)cc3)CC2)cc1OC gave a relative % inhibition of -12.4%. Cc1ccc(CN2CCC(C(=O)Nc3ccc(-c4cc5ccccc5[nH]4)cc3)CC2)o1 gave a relative % inhibition of 9.97%. Work on FC(F)(F)c1cccc(Nc2nc(-c3ccccc3)nc3ncccc23)c1 yielded a relative % inhibition of 5.1%. COc1ccc(-c2nc(NC(=O)CS(=O)(=O)c3ccc(F)cc3)sc2C)cc1 showed a relative % inhibition of 12.7%. OC1=C2C(=Nc3ccccc3SC2c2ccc(Br)cc2)c2ccccc21 (centres undefined) gave a relative % inhibition of 3.13%. In the case of CCc1ccc(Nc2cc(C)nc3nc(C)nn23)cc1, the relative % inhibition is reported as -3.8%. In the case of Cc1ccc(-c2cc3c(SCC(=O)Nc4cc(C(F)(F)F)ccc4Cl)nccn3n2)cc1, the relative % inhibition is reported as -5.62%.
